Bfl-1 Bim block: inhibitors of Bim-Bfl-1 interaction, human; Bead-based flow cytometry, Bim-Bfl-1 binding inhibition; Q16548; actives 0.12% (n = 190,000); inhibition, % at 10 µM
Bcl-2 Bim block: disrupts Bim peptide binding to human Bcl-2. AID 950. Bead-based flow cytometry, Bim peptide-Bcl-2 binding. inhibition, % at 10 µM. actives 0.06% (n = 190,000). P10415; in the data active = inhibition above about 40%
Bcl-W Bim block: inhibitors of Bim-Bcl-W interaction, human | Q92843 | actives 0.02% (n = 190,000) | bead-based flow cytometry, Bim peptide-Bcl-W binding | inhibition, % at 10 µM;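 note: higher means less fluorescent Bim peptide bound to Bcl-W beads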
Wee1 degr inh: blocks degradation of human Wee1 kinase; P30291; HeLa Luc-Wee1K328M stability, luciferase luminescence; 100% = proteasome inhibitor MG132 effect; reporter increase, % at 5 µM; actives 1.2% (n = 220,000); AID 1321;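 active = activation above the mean of all tested compounds plus 3 SD, set per screening run, cut at about 8.8% in these data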;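 note: cells exposed to compound for 20 h before luminescence read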
Bim-Bcl-XL: inhibitors of Bim-Bcl-XL interaction, human. Q07817. Bim peptide-Bcl-XL binding, bead flow cytometry, fluorescence. inhibition, % at 10 µM. actives 0.04% (n = 190,000)
Target sequence (Q07817 whole entry, looked up): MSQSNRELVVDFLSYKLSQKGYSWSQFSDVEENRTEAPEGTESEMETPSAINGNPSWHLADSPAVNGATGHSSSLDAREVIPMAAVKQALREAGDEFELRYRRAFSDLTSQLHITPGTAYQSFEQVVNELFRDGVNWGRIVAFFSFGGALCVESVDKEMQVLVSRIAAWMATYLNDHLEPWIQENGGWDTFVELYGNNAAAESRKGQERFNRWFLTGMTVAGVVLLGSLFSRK
Bim-Bcl-B: human Bim-Bcl-B interaction inhibition; Q9HD36; bead-based flow cytometry, Bim peptide-Bcl-B binding; inhibition, % at 10 µM; actives 0.073% (n = 190,000); AID 951
Target sequence (Q9HD36 whole entry, looked up): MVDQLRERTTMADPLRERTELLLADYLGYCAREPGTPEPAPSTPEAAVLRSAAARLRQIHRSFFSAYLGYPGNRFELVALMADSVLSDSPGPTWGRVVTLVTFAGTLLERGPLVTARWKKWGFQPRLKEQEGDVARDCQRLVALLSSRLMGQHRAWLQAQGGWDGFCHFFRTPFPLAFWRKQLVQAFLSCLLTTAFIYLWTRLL
Hits are given with their value. Shown are actives, neighbours in structure and some others; about 1.4% of the full set was active somewhere. Cut-off read from the data, not from the text of the source, unless noted: active = inhibition above about 40%.

For Cc1c2cnn(-c3ccccc3)c(=O)c2c(C)n1CCCC(=O)NCCN1CCN(C)CC1 the results were Wee1 degr inh inactive.
Screening O=c1ccn(CCCBr)c(=O)[nH]1 returned Wee1 degr inh inactive.
O=C(Oc1oc(-c2ccco2)nc1C=Nc1ccccc1)c1ccco1 was read as Bfl-1 Bim block inactive, Bcl-2 Bim block inactive, Bcl-W Bim block inactive, Wee1 degr inh inactive, Bim-Bcl-XL inactive and Bim-Bcl-B inactive.
Screening CCOC(=O)c1sc(-c2ccc(F)cc2)cc1N returned Bfl-1 Bim block inactive, Bcl-2 Bim block inactive, Bcl-W Bim block inactive, Wee1 degr inh inactive, Bim-Bcl-XL inactive and Bim-Bcl-B inactive.
`Cc1ccc(Cc2cnc(N3C(=N)SC(C)C3=O)s2)cc1` (stereo not drawn) gave Bfl-1 Bim block inactive, Bcl-2 Bim block inactive, Bcl-W Bim block inactive, Wee1 degr inh inactive, Bim-Bcl-XL inactive and Bim-Bcl-B inactive.
`O=[N+]([O-])c1ccc(N2CCN(S(=O)(=O)c3ccccc3)CC2)cc1NCC1CCCO1` (stereo not drawn) gave Bfl-1 Bim block inactive, Bcl-2 Bim block inactive, Bcl-W Bim block inactive, Wee1 degr inh inactive, Bim-Bcl-XL inactive and Bim-Bcl-B inactive.
Screening OCCC1CN(Cc2nc3c(s2)CCCC3)CCN1Cc1ccccc1 (stereo not drawn) returned Wee1 degr inh inactive.
Screening O=C(Nc1ccc(S(=O)(=O)N2CCOCC2)cc1)c1cc(-c2ccccc2O)n[nH]1 returned Wee1 degr inh 10.
`Cc1ccc(S(=O)(=O)Nc2ccc(N(C)S(=O)(=O)c3ccc(C)cc3)cc2)cc1` gave Wee1 degr inh 10.
For COc1ccc(-c2noc(Cc3ccccc3OC)n2)cc1 the results were Bfl-1 Bim block inactive, Bcl-2 Bim block inactive, Bcl-W Bim block inactive, Wee1 degr inh 8.9, Bim-Bcl-XL inactive and Bim-Bcl-B inactive.
CN(C)c1ccc(C(=O)/C=C/c2ccco2)cc1 was read as Bfl-1 Bim block inactive, Bcl-2 Bim block inactive, Bcl-W Bim block inactive, Wee1 degr inh 9.4, Bim-Bcl-XL inactive and Bim-Bcl-B inactive.
Screening COc1ccc(/C=C2\SC(=O)NC2=S)cc1OC returned Bfl-1 Bim block inactive, Bcl-2 Bim block 53, Bcl-W Bim block inactive, Wee1 degr inh inactive, Bim-Bcl-XL inactive and Bim-Bcl-B inactive.
`O=C(O)c1ccc(N=Nc2c(O)[nH]c3cc(Cl)ccc23)cc1` gave Wee1 degr inh 12.
For CCOC(=O)Cc1cc(=O)[nH]c(/N=C(\N)Nc2ccc(C)cc2C)n1 the results were Bfl-1 Bim block inactive, Bcl-2 Bim block inactive, Bcl-W Bim block inactive, Wee1 degr inh inactive, Bim-Bcl-XL inactive and Bim-Bcl-B inactive.
Screening C(=C\c1ccccc1)/CSc1ccccn1 returned Bfl-1 Bim block inactive, Bcl-2 Bim block inactive, Bcl-W Bim block inactive, Wee1 degr inh 9.2, Bim-Bcl-XL inactive and Bim-Bcl-B inactive.
For Cc1ccc(C(=O)NCC(=O)OCC(=O)Nc2cc(C)c(C)cc2[N+](=O)[O-])cc1 the results were Bfl-1 Bim block inactive, Bcl-2 Bim block inactive, Bcl-W Bim block inactive, Wee1 degr inh inactive, Bim-Bcl-XL inactive and Bim-Bcl-B inactive.
Screening O=C(NCCO)c1ccc2nc(-c3ccco3)c(-c3ccco3)nc2c1 returned Bfl-1 Bim block 54.0, Bcl-2 Bim block inactive, Bcl-W Bim block inactive, Wee1 degr inh inactive, Bim-Bcl-XL inactive and Bim-Bcl-B inactive.
Screening COC(=O)c1ccc(C(=O)OC)c(NC(=S)N2CCCC(CO)C2)c1 (stereo not drawn) returned Bfl-1 Bim block inactive, Bcl-2 Bim block inactive, Bcl-W Bim block inactive, Wee1 degr inh inactive, Bim-Bcl-XL inactive and Bim-Bcl-B inactive.
Cc1ccc(NC(=O)C/C(N)=N/OC(=O)c2ccccc2)cc1 was read as Bfl-1 Bim block 51.0, Bcl-2 Bim block 73.0, Bcl-W Bim block inactive, Wee1 degr inh inactive, Bim-Bcl-XL inactive and Bim-Bcl-B 64.0.
CCOc1ccc(N2C(=O)CC(NCCc3ccc(S(N)(=O)=O)cc3)C2=O)cc1 (stereo not drawn) was read as Bfl-1 Bim block inactive, Bcl-2 Bim block inactive, Bcl-W Bim block inactive, Wee1 degr inh inactive, Bim-Bcl-XL inactive and Bim-Bcl-B inactive.
`CC(C)CNC(=O)c1cccc(NC(=O)CCc2ccccc2)c1` gave Bfl-1 Bim block inactive, Bcl-2 Bim block inactive, Bcl-W Bim block inactive, Wee1 degr inh 10.1, Bim-Bcl-XL inactive and Bim-Bcl-B inactive.

Assay outcomes as filed in PubChem.
